# SDO1 yeast rescue: sdo1-depleted yeast growth rescue; S. cerevisiae sdo1-depleted JHY4D growth rescue, OD600 30 h; active compounds read high; pdr5 snq2 efflux-pump mutant strain; z-score at 10 µM; 0.21% of 140,000 active;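 active = z-score above 3 at both the 24 hr and the 30 hr optical density reads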;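 also: z-score against mean and SD of all compound wells on the same plate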
# Measles CPE: protection of cells from measles virus; AID 841; protection (pct of control), % at 4 µM; 1.5% of 140,000 active; Measles virus-infected cells, CPE protection, absorbance; in the data active = protection mostly above about 24%, no sharp cut-off; inactive = mostly below about 26%
# INS promoter inh: TRM-6 insulin promoter activity inhibition; TRM-6 cells (human fetal islet line), insulin promoter-eGFP reporter, imaging; reporter expression induced with tamoxifen; inhibition, % at 2 µM; 0.9% of 130,000 active; AID 1273;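 active = inhibition above the mean plus 3 SD, with well images judged a real hit on visual review, cut at about 60% in these data, passing the limit was not always enough; inconclusive = inhibition over the cutoff but images rejected on review; inactive = inhibition not above the cutoff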
# ROMK primary: modulators of human ROMK potassium channel; P48048; B-score at 10 µM; Tet-inducible ROMK, thallium flux fluorescence; actives lie on both sides; AID 1918; 2% of 130,000 active;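 active = signal ratio slope over the read window, or its plate-corrected B-score, at least 3 SD from the plate mean, either direction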;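 also: B-score of the F/F0 ratio slope over 7 to 12 s after thallium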
# Target sequence (P48048 whole entry, looked up): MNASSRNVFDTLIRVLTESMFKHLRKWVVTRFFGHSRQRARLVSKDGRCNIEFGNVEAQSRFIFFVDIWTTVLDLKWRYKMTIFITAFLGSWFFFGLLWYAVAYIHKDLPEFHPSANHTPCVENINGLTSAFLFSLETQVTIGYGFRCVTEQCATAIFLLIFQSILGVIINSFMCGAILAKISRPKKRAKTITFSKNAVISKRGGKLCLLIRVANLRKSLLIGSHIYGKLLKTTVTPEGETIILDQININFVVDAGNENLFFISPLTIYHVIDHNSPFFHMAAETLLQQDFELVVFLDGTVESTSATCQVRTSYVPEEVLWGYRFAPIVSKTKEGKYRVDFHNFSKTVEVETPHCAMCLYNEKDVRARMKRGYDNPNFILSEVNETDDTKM
# ROMK retest: retested hit modulating human ROMK potassium channel; 54% of 3,000 active; shares compounds with ROMK primary; normalized thallium flux (F/F0 slope) at 10 µM; ROMK thallium flux, fluorescence ratio; active compounds read low;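 active = Flux at 10 µM at least 3 SD below or above vehicle control mean in one or both replicates; inconclusive = no clear call, values can overlap the other calls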
# * marks the source's active call; other numbers are inactive results; i = inactive; ? = inconclusive; nt = no result shown. Shown are actives, neighbours in structure and some others; about 3% of the full set was active somewhere.
SMILES,SDO1 yeast rescue,Measles CPE,INS promoter inh,ROMK primary,ROMK retest
N#C/C(=C\c1ccc(Cl)cc1)c1n[nH]c(Cn2cncn2)n1,0.65,11,7,-4.1*,0.047*
Nc1ccc(-c2nc3ccccc3[nH]2)cc1,1.9,15,nt,nt,nt
Cc1ccc(NC(=O)COC(=O)c2ccn(C)n2)cc1,0.78,13,11,1.2,nt
C1CN(c2nc3nonc3nc2N2C[C@H]3CC[C@H]2C3)CCS1,nt,nt,nt,1.4*,0.075
COc1ccc(-n2nnnc2SCC(=O)NCc2ccco2)cc1OC,0.2,6,nt,nt,0.077
CCN1C(=O)c2cccc3c(S(=O)(=O)Nc4ccccc4OC)ccc1c23,-0.41,27,-109,nt,0.062*
CCSc1nc2sc3c(c2c2nnc(SCC(=O)NCc4ccco4)n12)CCCC3,nt,nt,36,0.83,0.082
O=C(CN1CCC(c2nc3ccccc3s2)CC1)NCc1cccs1,0.48,3,-19,nt,0.06*
Cc1ccc(Cn2ccc(=O)c(Cc3c(Cl)cccc3Cl)c2C)cc1,-1.8,0,-13,nt,0.049*
O=C(/C=C/c1cn(CC(O)CN2CCOCC2)c2ccccc12)c1cccs1 (configuration not stated),nt,nt,nt,nt,0.039*
CC(Sc1nc(-c2ccc(F)cc2)cs1)C(=O)Nc1ccc(Cl)cn1 (configuration not stated),0.81,0,-4,0.49,nt
CCOC(=O)N1CCN(S(=O)(=O)c2ccc(OCC)c(C)c2)CC1,-0.04,8,-113,-1,nt
CC(=O)Nc1ccc2c(c1)ncn2-c1ccc(C)cc1,nt,nt,nt,0.1,nt
Cc1cc(NC(=O)CN2C(=O)/C(=C/c3cccc(Br)c3)SC2=S)no1,nt,nt,36,-4.2*,0.081
COc1ccc(C(=O)NCc2nnc(SCC(=O)N3CCc4ccccc43)n2CCc2ccccc2)cc1,0.25,19,nt,nt,nt
CCC(C)n1c(SCc2ccc([N+](=O)[O-])cc2)nc2ccsc2c1=O (configuration not stated),-0.61,9,10,1.8,nt
CCC(=O)N1CCN(c2ccccc2NC(=O)COc2cc(C)ccc2C(C)C)CC1,-0.37,2,-37,-3.5*,0.066*
COc1cccc(CN2CCN(Cc3ccc(OC)c(OC)c3)CC2CCO)c1 (configuration not stated),nt,nt,nt,0.28,nt
Cc1nc(CC(C)C)cc(C(=O)N2CCCC(CNS(=O)(=O)c3cccs3)C2)n1 (configuration not stated),nt,nt,-421,0.34,nt
O=C(C1CCCN(S(=O)(=O)c2cccc3cccnc23)C1)N1CCN(c2ccc(F)cc2)CC1 (configuration not stated),-0.46,10,nt,nt,0.071
CC(C)(C)N1CC2(c3ccccc3)CN(C(C)(C)C)CC(c3ccccc3)(C1)C2=O,0.65,19,-20,3*,0.075
CCn1cc(C(=O)OCC(=O)c2cc(C)n(-c3ccc(OC(F)F)cc3)c2C)c(=O)c2ccc(C)nc21,-1.1,3,nt,-3.2*,0.063*
CCOC(=O)c1[nH]c(C)c(C(=O)N2CCc3ccccc32)c1C,0.29,3,-61,3.2*,0.082
Cc1ccc(-n2c(C)cc(C(=O)CSc3n[nH]c(N)n3)c2C)cc1,0.62,8,-7,nt,nt
CCCCCCN1C=CC=C/C1=C/C=C(C#N)C#N,-1.8,4,-36,-6.9*,0.046*
SMILES,SDO1 yeast rescue,Measles CPE,INS promoter inh,ROMK primary,ROMK retest
COc1ccc(OC)c(CN2CCN(Cc3cccc4ccccc34)CC2)c1,nt,nt,nt,-3.9*,0.05*
COc1ccc(C(=O)Nc2ccc(C(=O)NCCc3ccc(OC)c(OC)c3)cc2)cc1,nt,nt,nt,3.2*,0.073
COc1ccc(/C=C/C(=O)Nc2cccc(C(C)=O)c2)cc1,1,11,8,1.4*,?
COc1ccc(C(=O)NCCSC2CCCCC2)cc1,0.05,13,-7,-2.2*,?
CN(C)c1ccc(/C=c2\sc3n(c2=O)CCCN=3)cc1,-0.45,6,nt,-4.4*,0.054*
Cc1ccc(NC(=S)Nc2ccc(C(C)C)cc2)cc1S(=O)(=O)N1CCCCCC1,-0.08,7,7,-0.25,nt
COc1ccc(CN(C)Cc2nc(Cc3cccc(F)c3)no2)c2cccnc12,nt,nt,nt,-1.6*,?
COc1ccc(Nc2nc(-c3cccc([N+](=O)[O-])c3)nc3ccccc23)cc1,-1.9,5,-29,0.14,nt
Cc1ccc(-c2nn(-c3ccccc3)cc2C2SCC(=O)N2Cc2ccccc2)o1 (configuration not stated),-1.4,35,?,nt,0.078
COc1ccc(CCNC(=O)c2ccc(-c3ccc([N+](=O)[O-])cc3)o2)cc1OC,-0.41,12,nt,nt,0.075
COc1cccc(OC2OC3COC(C)(C)OC3C(O)C2NC(C)=O)c1 (configuration not stated),nt,nt,nt,0.16,nt
O=[N+]([O-])c1cc(/C=N\Nc2nccs2)ccc1O,-0.98,4,nt,0.068,nt
Cc1cc(C)c(C)c(C(=O)CSc2nnc(C)c(=O)[nH]2)c1C,-0.35,4,3,-0.24,nt
CC(=O)CSc1nc2ccccc2o1,0.42,21,40,nt,nt
O=C(c1ccc(-c2cc(Cl)ccc2Cl)o1)N1CCOCC1,nt,nt,-67,-3.5*,0.063*
O=C(NCCN1CCOCC1)NC1(C(F)(F)F)Oc2ccc(Cl)cc2O1 (configuration not stated),0.07,25,-118,-0.16,nt
CC(C)(C)OC(=O)N[C@@H](Cc1ccccc1)c1nnc(S(=O)(=O)Cc2ccccc2)o1,-1.9,19,46,-0.14,nt
O=C(N/N=C\c1ccc(-c2ccc([N+](=O)[O-])cc2)o1)C1COc2ccccc2O1 (configuration not stated),-1.3,4,-48,nt,nt
O=C(Cn1cc(C(F)(F)F)ccc1=O)Nc1cccc(S(=O)(=O)N2CCOCC2)c1,1.6,25,nt,nt,nt
CN1C[C@@H]2C[C@@H](C3=Cc4cc(Cl)ccc4OC3)N3CCC[C@@]23C1=O,nt,nt,17,-0.39,nt
COc1ccccc1NC(=O)c1ccc(NC(=O)CN2CCCC2)cc1,nt,nt,25,-0.45,nt
CC(C)C(C)NC(=O)COc1ccc(-c2ccccc2)cc1 (configuration not stated),-0.09,18,-29,0.39,nt
CCOc1cc(C(=O)Nc2ccc(N3CCOCC3)cc2)cc(Br)c1OC,nt,nt,-43,3.8*,0.081
Cn1c(N)c(C(=O)COC(=O)c2cccnc2Cl)c(=O)n(C)c1=O,nt,nt,7,nt,0.079
COc1cccc(NC(=O)c2cc([N+](=O)[O-])ccc2NCc2cccnc2)c1,-0.99,6,-9,-6.7*,0.03*
COc1ccc(Nc2nc3ccccc3s2)cc1,nt,nt,nt,0.00073,nt
O=C(Nc1cccc(Cl)c1N1CCCC1)c1cccc(-c2cc3ccccc3oc2=O)c1,-0.07,15,51,nt,nt
